# Assay results taken from PubChem BioAssay.
# Values without a mark were called inactive. For some assays here: Measured potencies and affinities stand elsewhere. Activity calls are given as the source filed them. Unless noted, how the calls were made is not given here.
# Assays:
# [1] = antimalarial activity against Dd2 strain (AID 2302;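 active means growth inhibition above 50% at the single 2 µM test dose, taken to imply half-maximal potency below 2 µM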;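 further: 0% = DMSO untreated growth and 100% = chloroquine plus artemisinin killed control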); settings: P. falciparum Dd2 in RBCs, LDH growth readout, 72 h; at 2 µM; active compounds read high
# [2] = HepG2 cytotoxicity, primary screen, cytotoxicity control for P. falciparum antimalarial project, cell-based, ATP luminescence (AID 2303;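 active means inhibition above 50%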;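 further: 0% = DMSO wells and 100% = digitonin-killed cells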); settings: HepG2 viability, 24-48 h, at 10 µM, active compounds read high
# [3] = biological target: L-lactate dehydrogenase (Plasmodium falciparum (isolate CDC / Honduras)) (UniProt Q27743); assay: PfLDH activity inhibition – cell lysate, 3D7 strain, counter-screen for P. falciparum growth inhibition project (AID 2304);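 further: 0% = vehicle and 100% = reference inhibitor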; settings: P. falciparum 3D7 crude extract, LDH APAD/NBT absorbance; at 2 µM; active compounds read high
# [4] = inhibition of 3D7 malaria parasite growth – strain 3D7 (AID 2306);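 further: 0% = DMSO wells and 100% = chloroquine plus artemisinin control wells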; settings: P. falciparum 3D7 erythrocytic growth, LDH absorbance, 72 h; at 2 µM; active compounds read high
# [5] = biological target: Calcium-dependent protein kinase 1 (Plasmodium falciparum (isolate 3D7)) (UniProt P62344); assay: PfCDPK1 kinase inhibitors, biochemical, TCAMS library (AID 1159585; cut-off not given, nearly all actives have IC50 up to about 0.98 µM;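 further: inhibitors leave more ATP so luminescence rises with inhibition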); settings: recombinant PfCDPK1, Kinase-Glo ATP depletion luminescence
# [6] = biological target: Plasmodium falciparum protein kinase 6 (PK6, PF3D7_1337100) (UniProt Q8IDW1); assay: PfPK6 kinase inhibitors, biochemical, TCAMS library (AID 1159586); settings: recombinant PfPK6, Kinase-Glo ATP depletion luminescence
# [7] = biological target: Protein kinase 7 (PK7), Plasmodium falciparum 3D7 (PF3D7_0213400) (UniProt Q7YTF7); assay: inhibition of Plasmodium PK7 catalytic activity – biochemical, TCAMS antimalarial set, Kinase-Glo luminescence (AID 1159587); settings: recombinant PfPK7, Kinase-Glo ATP depletion luminescence
# [8] = biological target: Calcium-dependent protein kinase 4 (Plasmodium falciparum (isolate 3D7)) (UniProt Q8IBS5); assay: PfCDPK4 kinase inhibitors, biochemical, TCAMS library (AID 1159588; cut-off not given, nearly all actives have IC50 up to about 0.91 µM); settings: recombinant PfCDPK4, Kinase-Glo ATP depletion luminescence
# Chain of Calcium-dependent protein kinase 4 (Plasmodium falciparum (isolate 3D7)) (Q8IBS5 whole entry, looked up): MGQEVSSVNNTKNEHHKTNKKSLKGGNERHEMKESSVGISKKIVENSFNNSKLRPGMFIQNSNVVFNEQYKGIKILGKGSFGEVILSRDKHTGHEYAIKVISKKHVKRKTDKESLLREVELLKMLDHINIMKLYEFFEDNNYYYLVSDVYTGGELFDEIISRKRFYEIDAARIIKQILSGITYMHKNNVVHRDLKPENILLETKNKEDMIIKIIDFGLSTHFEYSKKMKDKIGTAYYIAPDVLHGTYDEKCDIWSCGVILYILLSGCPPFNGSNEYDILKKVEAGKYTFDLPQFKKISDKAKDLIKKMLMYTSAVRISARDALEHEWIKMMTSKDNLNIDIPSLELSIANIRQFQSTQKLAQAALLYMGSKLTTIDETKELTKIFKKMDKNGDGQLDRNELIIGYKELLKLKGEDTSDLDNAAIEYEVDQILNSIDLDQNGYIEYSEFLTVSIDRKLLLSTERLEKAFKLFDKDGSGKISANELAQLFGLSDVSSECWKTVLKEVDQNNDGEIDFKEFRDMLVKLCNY
# Chain of Calcium-dependent protein kinase 1 (Plasmodium falciparum (isolate 3D7)) (P62344 whole entry, looked up): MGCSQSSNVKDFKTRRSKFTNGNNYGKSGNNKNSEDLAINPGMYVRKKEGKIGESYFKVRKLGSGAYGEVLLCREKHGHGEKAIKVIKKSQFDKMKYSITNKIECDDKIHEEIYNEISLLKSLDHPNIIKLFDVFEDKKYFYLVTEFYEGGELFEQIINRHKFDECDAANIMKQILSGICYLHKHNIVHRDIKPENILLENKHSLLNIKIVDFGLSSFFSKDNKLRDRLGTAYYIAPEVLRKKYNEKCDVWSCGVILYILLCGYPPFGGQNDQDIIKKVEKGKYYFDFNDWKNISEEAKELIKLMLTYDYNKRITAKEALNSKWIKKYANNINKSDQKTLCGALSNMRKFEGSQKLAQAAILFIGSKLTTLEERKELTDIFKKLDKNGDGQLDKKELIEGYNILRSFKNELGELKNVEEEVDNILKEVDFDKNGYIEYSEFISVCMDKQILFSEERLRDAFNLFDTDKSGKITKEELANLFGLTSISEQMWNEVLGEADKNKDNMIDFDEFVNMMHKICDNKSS
# Chain of Protein kinase 7 (PK7), Plasmodium falciparum 3D7 (PF3D7_0213400) (Q7YTF7 1-343): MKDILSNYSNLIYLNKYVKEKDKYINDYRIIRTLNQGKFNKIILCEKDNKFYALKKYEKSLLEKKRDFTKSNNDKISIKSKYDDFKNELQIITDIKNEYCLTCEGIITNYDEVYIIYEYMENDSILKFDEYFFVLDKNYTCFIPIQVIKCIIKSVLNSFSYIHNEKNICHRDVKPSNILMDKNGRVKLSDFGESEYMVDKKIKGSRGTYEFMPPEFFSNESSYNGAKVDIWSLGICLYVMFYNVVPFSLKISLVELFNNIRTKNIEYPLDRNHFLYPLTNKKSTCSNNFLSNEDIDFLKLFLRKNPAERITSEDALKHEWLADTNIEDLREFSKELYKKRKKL
# Chain of Plasmodium falciparum protein kinase 6 (PK6, PF3D7_1337100) (Q8IDW1 1-305): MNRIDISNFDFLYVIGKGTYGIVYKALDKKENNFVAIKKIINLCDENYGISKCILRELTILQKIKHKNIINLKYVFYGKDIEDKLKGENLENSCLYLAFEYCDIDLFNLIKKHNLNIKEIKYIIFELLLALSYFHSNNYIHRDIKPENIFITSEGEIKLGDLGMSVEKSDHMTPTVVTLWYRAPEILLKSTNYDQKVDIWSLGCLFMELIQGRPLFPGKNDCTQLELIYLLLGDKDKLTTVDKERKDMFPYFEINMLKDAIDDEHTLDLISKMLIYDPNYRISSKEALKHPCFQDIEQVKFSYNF
# Chain of L-lactate dehydrogenase (Plasmodium falciparum (isolate CDC / Honduras)) (Q27743 whole entry, looked up): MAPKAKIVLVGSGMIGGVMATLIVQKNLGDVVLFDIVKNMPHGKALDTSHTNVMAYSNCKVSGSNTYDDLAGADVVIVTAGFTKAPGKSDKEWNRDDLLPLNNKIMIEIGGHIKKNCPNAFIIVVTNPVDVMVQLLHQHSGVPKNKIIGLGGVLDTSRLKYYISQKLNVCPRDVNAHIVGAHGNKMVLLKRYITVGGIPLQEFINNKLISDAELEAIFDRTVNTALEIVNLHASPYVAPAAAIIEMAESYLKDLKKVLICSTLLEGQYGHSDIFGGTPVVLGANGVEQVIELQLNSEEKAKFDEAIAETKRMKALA
Structure (SMILES),growth inhibition [1],inhibition [2],inhibition [3],growth inhibition [4],outcome [5],outcome [6],outcome [7],outcome [8]
COc1ccc2nccc([C@@H](O)CN3CCC(NCc4cc5oc(=O)[nH]c5cc4F)CC3)c2c1,4%,-9%,-2%,99% (active),inactive,inactive,inactive,inactive
CCN1[C@@H](c2ccc(Cl)cc2)[C@@H](CNCc2ccccc2O)C[C@@]1(C)CO,99% (active),47%,-3%,99% (active),inactive,inactive,inactive,inactive
Cc1cc(=O)[nH]c(/N=C(/N)NOCc2ccccc2)n1,1%,0%,0%,101% (active),inactive,inactive,inactive,inactive
CNC(=O)c1cc(F)c(F)cc1Nc1nc(Nc2cccc(CS(C)(=O)=O)c2)ncc1Cl,90% (active),52% (active),3%,91% (active),inactive,inactive,inactive,inactive
CN1CCC(Oc2cc(NC(=O)Nc3ccc(-c4ccncc4)c(C(F)(F)F)c3)ccc2Cl)CC1,92% (active),30%,-1%,100% (active),inactive,inactive,inactive,inactive
COc1ccc(-c2ccc3c(-c4cccc(S(C)(=O)=O)c4)cnc(N)c3c2)cc1,12%,41%,2%,89% (active),inactive,inactive,inactive,inactive
CCC(C)NS(=O)(=O)c1ccc2nc(Nc3ccc(C)cc3)n(C3CCCCC3C)c2c1 (stereo not given),99% (active),1%,1%,95% (active),inactive,inactive,inactive,inactive
CO/N=C(\C)c1ccc2c(c1)CCN(CCC1CCC(NC(=O)/C=C/c3ccc(F)cc3)CC1)CC2 (stereo not given),15%,45%,1%,95% (active),inactive,inactive,inactive,inactive
Cc1cccc2[nH]c(-c3cccc(-c4ccc(NC(=O)c5cnccc5C(F)(F)F)cc4)c3)nc12,37%,60% (active),-3%,100% (active),inactive,inactive,inactive,inactive
COc1cc(N)cc2sc(N)nc12,99% (active),0%,-2%,99% (active),inactive,inactive,inactive,inactive
Cc1cccc2[nH]c(-c3ccc(-c4cccc(NC(=O)c5cnccc5C(F)(F)F)c4)cc3)nc12,13%,25%,0%,84% (active),inactive,inactive,inactive,inactive
Clc1ccc(CNCCCCCCNCc2ccc(Cl)cc2)cc1,28%,53% (active),1%,96% (active),inactive,inactive,inactive,inactive
Nc1nccc2ccc(-c3cccnc3)cc12,95% (active),9%,2%,97% (active),inactive,inactive,inactive,inactive
CCc1nc(N)nc(N)c1-c1ccc(C(C)(C)C)cc1,-5%,27%,-7%,94% (active),inactive,inactive,inactive,inactive
CC(C)n1ncc2c(C(=O)N3CCCCCC3)cc(-c3ccccc3)nc21,42%,-12%,2%,97% (active),inactive,inactive,inactive,inactive
COc1cc(NC(=O)Nc2cccc3ccccc23)c(OC)cc1Cl,71% (active),-12%,3%,97% (active),inactive,inactive,inactive,inactive
O=C(Oc1ccc(Cl)cc1C(=O)Nc1ccc([N+](=O)[O-])cc1Cl)c1ccccc1,19%,88% (active),3%,97% (active),inactive,inactive,inactive,inactive
COc1cccc(C23N=C(Nc4nc5ccccc5[nH]4)NC2(c2cccc(OC)c2)NC(Nc2nc4ccccc4[nH]2)=N3)c1 (stereo not given),99% (active),-9%,3%,101% (active),inactive,inactive,inactive,inactive
C[C@@H]1CN(c2cnn(Cc3ccc(NC(=O)Nc4cccc(C(F)(F)F)c4)cc3)c(=O)c2Cl)C[C@H](C)N1,31%,-10%,-7%,86% (active),inactive,inactive,inactive,inactive
CC1CN(Cc2ccc(-c3ccc(-c4nc5ccc(F)cc5[nH]4)cc3)cc2)CC(C)O1 (stereo not given),93% (active),40%,-1%,96% (active),inactive,inactive,inactive,inactive

Structure (SMILES),growth inhibition [1],inhibition [2],inhibition [3],growth inhibition [4],outcome [5],outcome [6],outcome [7],outcome [8]
CN1CCC(NCc2cccc(-c3ccc(S(=O)(=O)NCc4ccccc4)cc3)c2)CC1,93% (active),61% (active),0%,100% (active),inactive,inactive,inactive,inactive
COc1cc2nc(NCC3CCCCC3)nc(NCc3ccccc3)c2cc1OC,101% (active),18%,7%,101% (active),inactive,inactive,inactive,inactive
CN1CCN(Cc2ccc(-c3ccc4c(Nc5cc(O)c(F)cc5Cl)ccnc4c3)o2)CC1,99% (active),27%,3%,101% (active),inactive,inactive,inactive,inactive
COc1ccc(NC(=O)c2ccc(-c3cc(NC(=O)c4ccnc(N5CCCC5)c4)ccc3C)s2)cc1N1CCN(C)CC1,100% (active),15%,6%,100% (active),inactive,inactive,inactive,inactive
O=C(Nc1ccccc1)c1ccc(-c2cc3ccncc3cc2OC2CCNCC2)s1,8%,-1%,-2%,100% (active),inactive,inactive,inactive,inactive
CN(C)CCCN1CCN(Cc2ccc(-c3ccc(-c4nc5ccccc5[nH]4)s3)cc2)CC1,100% (active),19%,4%,102% (active),inactive,inactive,inactive,inactive
C=CCn1c(SCc2c(C)noc2C)nc2scc(-c3cccs3)c2c1=O,34%,13%,0%,88% (active),inactive,inactive,inactive,inactive
Cc1[nH]c(C)c(-c2ccc(-c3ccc4c(c3)OCO4)nc2)c(=O)c1Br,96% (active),-6%,-8%,96% (active),inactive,inactive,inactive,inactive
COc1cc2nc(N3CCN(C(=O)c4ccc(N(C(=O)OC(C)(C)C)C(=O)OC(C)(C)C)cc4)CC3)nc(N)c2cc1OC,19%,12%,1%,96% (active),inactive,inactive,inactive,inactive
O=C(C=Cc1ccc(Cl)c(Cl)c1)NCCCCCN1CCC(CCCNC(=O)c2ccc3c(c2)OCO3)CC1,64% (active),38%,-5%,98% (active),inactive,inactive,inactive,inactive
NC(N)=NN=Cc1ccc2c(ccc3ccccc32)c1,68% (active),9%,6%,100% (active),inactive,inactive,inactive,inactive
CON=Cc1sc(CNCCCNc2cc(=O)c3ccccc3[nH]2)c(C)c1Br,63% (active),-8%,-1%,96% (active),inactive,inactive,inactive,inactive
CC(C)c1ccc(-c2noc(SCC(=O)N3CCCCC3C)n2)cc1 (stereo not given),92% (active),21%,2%,92% (active),inactive,inactive,inactive,inactive
N#Cc1ccc(N[C@@H](CC2CCCCC2)C(=O)NCc2cc(F)c(F)cc2F)c2ccccc12,39%,12%,-3%,94% (active),inactive,inactive,inactive,inactive
COc1ccc2c(C)cc(NCCCN(C)C)nc2c1,19%,10%,3%,95% (active),inactive,inactive,inactive,inactive
Cc1cccc2[nH]c(-c3ccc(-c4ccc(NC(=O)C(C)CN5CCN(C)CC5)cc4)s3)nc12 (stereo not given),99% (active),17%,-2%,101% (active),inactive,inactive,inactive,inactive
CC(Cc1ccc(OCCN2CCN(c3cccc(Cl)c3)CC2)cc1)NCC(O)c1cccc(Cl)c1 (stereo not given),91% (active),48%,3%,93% (active),inactive,inactive,inactive,inactive
OCCc1ccc(Nc2nccc(-c3nnc4ccccn34)n2)cc1,46%,63% (active),6%,93% (active),inactive,inactive,inactive,inactive
Brc1cccc(Nc2nccc(Nc3ccc(Oc4ccccc4)cc3)n2)c1,5%,-6%,-4%,89% (active),inactive,inactive,inactive,inactive
S=C(NN=Cc1ccccn1)NC1C[C@H]2C=C[C@@H]1C2 (stereo not given in full),96% (active),51% (active),-2%,99% (active),inactive,inactive,inactive,inactive
